From PubChem BioAssay AID504332 (National Center for Advancing Translational Sciences (NCATS), 2011)
Screen size: about 350,000 compounds; about 31,000 (8.9%) were called active. Not shown: some 15% with an inconclusive outcome. The call rests on the fitted dose curve; in most records, active means well fitted inhibition curve with a large enough effect; inconclusive means small, poorly fitted or top-dose-only effect; inactive means no such curve, though single readings can be large or run the other way. This excerpt belongs to a sample that is enriched for actives.

What follows are compounds tested against Histone-lysine N-methyltransferase EHMT2 (Homo sapiens) (UniProt Q96KQ7) (assay: qHTS Assay for Inhibitors of Histone Lysine Methyltransferase G9a). Settings: G9a H3K9 monomethylation, AlphaScreen, 2 h; series mostly up to 59 µM.
In short: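 Enzyme 20 nM + cpd, 15 min RT; add b-H3K9 pep 500 nM / SAM 20 uM; 2 h RT; anti-H3K9me1 Ab 0.5 ug/mL + SA donor / anti-rabbit acceptor beads 20 ug/mL each, 10 min; AlphaScreen read.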
Further: nearly all actives have a fitted effect of over 75% in size.
On the % scale 0 is the no-effect control and ±100 the full control effect; potency means the concentration at half of the fitted maximal effect.

Sequence of Histone-lysine N-methyltransferase EHMT2 (Homo sapiens) (Q96KQ7 913-1193 limits assumed): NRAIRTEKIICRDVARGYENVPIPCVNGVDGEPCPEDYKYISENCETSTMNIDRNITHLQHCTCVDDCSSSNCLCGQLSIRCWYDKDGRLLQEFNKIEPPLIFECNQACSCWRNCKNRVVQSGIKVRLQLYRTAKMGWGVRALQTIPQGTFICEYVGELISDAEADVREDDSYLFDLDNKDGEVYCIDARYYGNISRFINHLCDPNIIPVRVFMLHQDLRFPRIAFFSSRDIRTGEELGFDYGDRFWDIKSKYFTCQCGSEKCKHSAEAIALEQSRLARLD

Potency, active:
Cc1csc(=Nc2ccccc2)n1CCO 28.2 µM
O=C(C1=C(O)C(=O)N(c2ncccn2)C1c1cccs1)c1ccco1 (stereo unspecified) 10 µM
COc1ccc(N2CCN(c3ccc([N+](=O)[O-])cc3Cl)CC2)cc1 7.94 µM
O=C(CSc1ccc(-c2ccccc2)nn1)NCC1CCCO1 (stereo unspecified) 44.7 µM

Potency, inactive:
CCc1cc(-c2nnc(SCC(=O)NC3CC3)n2C)cs1
CC(=O)c1ccc(NC(=O)c2nc3nc(C)cc(C(F)F)n3n2)cc1
CCc1ccc(N(CC)C(=O)CCn2cnc3onc(-c4ccc(F)cc4)c3c2=O)cc1
CCOc1ccc(CCNC(=O)c2c(C)oc3ncn(C)c(=O)c23)cc1
CC(C)C[C@H](NC(=O)C1CC(=O)N(c2ccc3c(c2)OCCO3)C1)C(=O)NC1CCCC1 (stereo partly specified)
O=C(Nc1cccc(Cl)c1N1CCOCC1)c1ccc2c(c1)OCCO2
CC(C)NC(=O)c1nn(-c2ccccc2F)nc1CO
Cc1cccc(N2CCN(c3c(CN4CCCC4)c(=O)oc4ccccc34)CC2)c1C
COc1ccc(C(=O)CC(=O)C(=O)Nc2cc([N+](=O)[O-])ccc2OC)cc1
CCOC(=O)N1CCN(Cc2nc(Cc3cccc(C(F)(F)F)c3)no2)CC1
COc1ccc(CN2C(=O)C(NC(=O)c3cccc(C)c3)(C(F)(F)F)N=C2c2ccccc2)cc1 (stereo unspecified)
Cc1cc(C(=O)NNC(=O)c2cccc(S(=O)(=O)N3CCOCC3)c2)c2ccccc2n1
O=C(Cc1ccc(F)cc1)N/N=C/c1ccc2c(c1)OCO2
CCCOc1ccc(N/C=C/C(=O)C(C)(C)C)cc1
C=CCn1c(=S)sc2c(=O)[nH]c(C)nc21
Cc1ccc(OCCCC(=O)Nc2ccc3c(c2)OCCO3)cc1
CCOC(=O)Cn1c(=O)n(C2CCCCC2)c2nc(-c3cccc(OC)c3)nc(C(N)=O)c21
Cc1ccccc1NC(=O)CSc1nc2ccc(Nc3nc(N4CCOCC4)nc(N4CCOCC4)n3)cc2s1
O=C(N/N=C/c1c(Cl)[nH]c2ccccc12)c1sc2ccccc2c1Cl

activity, negative = inhibition, inactive:
O=[N+]([O-])c1ccc(NCCCN2CCOCC2)c(Cl)c1 20.5% [at 2.33 µM]
Cc1ccc(COC(=O)CN2C(=O)NC3(CCCC3)C2=O)cc1 -12.1% [at 12.7 µM]
Cc1cccc(N2CCN(Cc3c(C)n(C)n(-c4ccccc4)c3=O)CC2)c1C 11.6% [at 12.7 µM]
